# High-throughput results: PubChem, National Center for Advancing Translational Sciences (NCATS)
# Tau ThT inhib = qHTS for Inhibitors of Tau Fibril Formation, Thioflavin T Binding | Microtubule-associated protein tau (Homo sapiens), P10636 | recombinant tau K18 P301L, heparin-induced fibrillization, ThT fluorescence | Potency, µM (titrated, usually from 57.4 µM), for inactives: top-dose activity, negative = inhibition, actives largely listed as inhibitors | hit rate 2.1% among 270,000; note: nearly all actives have a fitted effect of over 55% in size
# Target sequence (P10636 561-689 P618L limits assumed): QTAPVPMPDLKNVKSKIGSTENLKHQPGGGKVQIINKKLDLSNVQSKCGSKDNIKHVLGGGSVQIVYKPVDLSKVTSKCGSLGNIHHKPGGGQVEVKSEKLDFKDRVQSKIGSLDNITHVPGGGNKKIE
#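 Tau K18 P301L fragment (15 uM unlabeled plus 0.24 uM Alexa 594-labeled) in 100 mM sodium acetate pH 7 with compound, fibrillization induced by 20 uM heparin for 6 hr at 37 C. Thioflavin T (30 uM) added, fluorescence read after 1 hr (ex 450, em 510 nm).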
# Sfp PPTase inh = qHTS Assay for Inhibitors of Bacillus subtilis Sfp phosphopantetheinyl transferase (PPTase); Biochemical Sfp PPTase activity, qHTS; Potency, µM, for the others: largest response in the series, negative = inhibition, actives largely listed as inhibitors; hit rate 3.5% among 310,000; AID 1490, 2009;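 note: the enzyme is Sfp with the accession as filed and its product quenches rhodamine fluorescence; 0% = enzyme reaction without inhibitor and -100% = no enzyme wells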
#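 After 15 min at room temperature with compound, 15 nM Sfp received 5 uM rhodamine-CoA plus 12.5 uM BHQ-2-ybbR (50 mM Hepes pH 7.6, 10 mM MgCl2). Rate came from the fluorescence difference over 30 min, ex 525/em 598 nm.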
# Tau fluor counter = Counterscreen qHTS for Inhibitors of Tau Fibril Formation, Fluorescence Polarization; tau K18 P301L Alexa594 fluorescence, heparin fibrillization; Potency, µM (highest dose often 57.7 µM), for the others: top-dose activity change, negative = decrease; hit rate 0.93% among 280,000; note: nearly all actives have a fitted effect of over 55% in size
#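 Human K18 P301L tau (15 uM unlabeled plus 0.24 uM Alexa 594-labeled, final) in 100 mM sodium acetate pH 7 was mixed with compound and 20 uM heparin and incubated 6 hr at 37 C.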
# VDR inhibitor = Inhibitors of the vitamin D receptor (VDR): qHTS; VDR-SRC2-3 peptide fluorescence polarization, 2 h; Potency, µM, inactives show max response, negative = inhibition, actives largely listed as inhibitors; hit rate 0.93% among 400,000
# Target sequence (P11473 whole entry, looked up): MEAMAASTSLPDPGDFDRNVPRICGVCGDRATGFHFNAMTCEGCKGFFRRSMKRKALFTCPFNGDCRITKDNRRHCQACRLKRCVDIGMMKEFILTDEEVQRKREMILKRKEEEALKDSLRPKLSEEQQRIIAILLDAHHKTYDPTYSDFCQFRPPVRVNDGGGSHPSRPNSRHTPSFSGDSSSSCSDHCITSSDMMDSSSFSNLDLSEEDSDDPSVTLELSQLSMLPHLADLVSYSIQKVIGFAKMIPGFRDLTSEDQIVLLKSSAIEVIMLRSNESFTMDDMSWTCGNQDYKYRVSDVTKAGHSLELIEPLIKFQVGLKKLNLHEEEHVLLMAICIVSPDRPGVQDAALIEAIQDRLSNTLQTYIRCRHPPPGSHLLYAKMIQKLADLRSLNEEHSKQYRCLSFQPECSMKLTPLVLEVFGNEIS
#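 Compounds are added to VDR with labelled SRC2-3 coactivator peptide and held 2 h at room temperature. Inhibition of the VDR–peptide interaction is then read as a change in fluorescence polarization.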
# Tau fibril FP = qHTS for Inhibitors of Tau Fibril Formation, Fluorescence Polarization; Microtubule-associated protein tau (Homo sapiens), P10636; K18 P301L tau heparin fibrillization, Alexa594 FP, 6 h; Potency, µM (series often up to 57.7 µM), inactives show at the highest dose activity, negative = inhibition, usual class: inhibitors; hit rate 0.39% among 280,000; AID 1468, 2008; note: nearly all actives have a fitted effect of over 55% in size
#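 Heparin (20 uM) drove fibril formation of recombinant tau K18 P301L, 15 uM unlabeled with 0.24 uM Alexa 594 label, for 6 hr at 37 C in 100 mM sodium acetate pH 7. Fluorescence polarization (555/632 nm) read 1 hr after 30 uM ThT.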
# PLK1 PBD block = qHTS for Inhibitors of PLK1-PDB (polo-like kinase 1 - polo-box domain): Primary Screen. Serine/threonine-protein kinase PLK1 (Homo sapiens), P53350. Plk1 PBD binding of FITC phosphopeptide, fluorescence polarization. Potency, µM, for inactives: max response, negative = inhibition, usual class: inhibitors. hit rate 2.8% among 360,000. AID 720504, 2013; note: series mostly up to about 57 µM; nearly all actives have a fitted effect of over 65% in size
# Numbers without * were called inactive; u = inconclusive; x = no result shown; [ ] = remark or other dose. Only some compounds are listed: those with a hit (about 6% of all), similar ones and a draw of the others. Calls come from the whole dose curve; as a rule, active = well fitted curve in the direction sought with a large enough effect; inconclusive = small, poorly fitted or top-dose-only effect, or another doubt; inactive = no such curve, though single readings can be large; an effect the other way counts as inactive or inconclusive. Unless noted, % is set by controls: 0 for no effect and ±100 for the full control effect; potency is the fitted concentration of half-maximal effect.
SMILES,Tau ThT inhib,Sfp PPTase inh,Tau fluor counter,VDR inhibitor,Tau fibril FP,PLK1 PBD block
Cc1cc(O)c(C(C)C)cc1NC(=O)Nc1ccc([N+](=O)[O-])cc1,x,x,x,12%,x,6%
Cc1ccc(S(=O)(=O)NN/C(=N/S(=O)(=O)c2ccccc2)c2ccccc2)cc1,0%,9%,2%,10%,-1%,-1%
O=c1c(N2CCc3ccccc3C2)csc2ccc(Br)cc12,u,x,-7%,21%,2%,x
CCCCNC(=O)C(NC(=O)c1cccnc1)C(=O)c1ccccc1 (stereo not drawn),x,x,x,x,x,5%
COc1ccc(OCCOCCOc2ccc(C)cc2[N+](=O)[O-])cc1,-17%,6%,-17%,u,-8%,-8%
CN(C)S(=O)(=O)c1ccc(-c2csc(N/N=C/c3ccc(O)cc3)n2)cc1,14µM*,50µM*,10µM*[quencher],8%,-6%,-6%
CC(=O)Nc1nonc1-c1nnc(SCC(=O)Nc2cc(Cl)ccc2C)n1C,-8%,x,-11%,16%,-5%,x
O=C1NCCCN1C1OC(CO)C(O)C1O (stereo not drawn),x,x,x,x,x,-1%
COCCCNC(=O)C1CCCN(c2nn3cc(-c4ccc(C)cc4)nc3s2)C1 (stereo not drawn),u,x,-24%,21%,2%,x
CCCCCC(=O)Nc1nc(C)c(-c2csc(Nc3cc(Cl)ccc3OC)n2)s1,u,-5%,u,3%,2%,u
CCCCNC(=S)Nc1ccc(Oc2ccccc2)cc1,u,50µM*,u,-5%,6%,u
COc1ccc(NC(=O)N2CCc3c([nH]c4ccc(OC)cc34)C2c2ccc(OC)cc2)cc1 (stereo not drawn),1%,x,u,12%,u,x
CCOC(=O)C1/C(=N\O)CC(C)(O)C(C(=O)OCC)C1c1ccc(N(C)C)cc1 (stereo not drawn),u,50µM*,-20%,2%,-2%,-3%
O=C(NCc1cccnc1)c1ccc(-c2cccc(Cl)c2Cl)o1,9%,16µM*,6%,-3%,-9%,-11%
COC(=O)C1=C(C)N(Cc2ccc(OC)cc2)C(=O)/C1=C\c1ccco1,25µM*,-9%,u,-11%,-6%,0%
CCOC(=O)[C@H]1NN=C(C(=O)OC)[C@@H]1c1ccccc1,7%,4%,2%,u,-1%,38µM*
COc1ccc(C2CCc3cc4c(cc3C2=NOC(C)=O)OCO4)cc1OC (stereo not drawn),x,x,x,x,x,-2%
Cc1ccc(NC(=O)Cn2c(=O)c(CNc3ccccc3)cc3cc4c(cc32)OCCO4)cc1,-13%,x,u,2%,u,x
CCN(Cc1ccccc1)c1ccc(/C=N/N=C(N)N)cc1,-21%,u,u,-16%,u,-5%
O=C(c1cccnc1)N1CCN(Cc2cccc(F)c2)CC1,-6%,79µM*,-1%,-2%,-2%,-3%
Nc1cc(N)nc(SCC(=O)NNC(=O)Cc2ccccc2)n1,-6%,-19%,-6%,8%,-4%,-6%
CC(N=Cc1cc([N+](=O)[O-])ccc1O)c1ccccc1 (stereo not drawn),1%,14%,7%,-3%,-7%,-17%
COC(=O)N/N=C/c1cc(Br)ccc1O,u,-7%,0%,2%,7%,-1%
O=C(c1cccn(Cc2ccc(C(F)(F)F)cc2)c1=O)N1CCOCC1,0%,6%,3%,-3%,2%,27µM*
N#Cc1c(-c2ccccc2)cc(-c2ccccc2)nc1SCC(=O)NCC(=O)O,-11%,20µM*,-2%,u,8%,24µM*
SMILES,Tau ThT inhib,Sfp PPTase inh,Tau fluor counter,VDR inhibitor,Tau fibril FP,PLK1 PBD block
Cc1ccc(C)c(NC(=O)CN2C(=O)c3cccc4cccc2c34)c1,0%,x,-2%,0%,u,x
Fc1ccc(NC(=S)Nc2cccnc2)cc1Cl,-4%,28µM*,u,-18%,u,-24%
CCC(=O)OC1(C)C(=O)C=C2C=C(c3ccsc3)OC=C2C1=O (stereo not drawn),u,u,-20%,u,8%,27µM*
COc1ccc(-c2nc(/C=C3\C(C)=Nc4ccccc43)c(O)o2)cc1,4µM*,u,8.9µM*[quencher],1%,u,-14%
O=C(CN(Cc1ccco1)C(=O)Cn1nnc(-c2ccc(F)cc2)n1)NC1CCCC1,-3%,11%,-8%,-6%,-3%,-4%
CC(C)(C)c1nnc(N/N=C/c2ccccc2)n(N)c1=O,-11%,79µM*,0%,-8%,1%,1%
c1ccc(C(c2ccccc2)N2CCN(Cc3nc(-c4cnccn4)no3)CC2)cc1,-8%,18%,-7%,-6%,0%,2%
O=[N+]([O-])c1cccc(-c2ccc(C(=S)N3CCOCC3)o2)c1,12%,20µM*,9%,-13%,-9%,-15%
Cc1sc2nc(CN3CCOCC3)nc(N3CCN(S(=O)(=O)c4ccccc4)CC3)c2c1C,x,x,x,-6%,x,1%
CN1CCN(c2ccc(S(=O)(=O)N3CCCCC3)cc2NC(=O)c2ccc3ccccc3c2)CC1,-5%,40µM*,-16%,-8%,-10%,-3%
CC(C)(C)c1ccc(C(=O)Nc2onc3c2CCCC3)cc1,-15%,x,-22%,10%,1%,x
O=C(CC(Sc1ccc(Br)cc1)C(=O)O)c1ccc(Br)cc1 (stereo not drawn),x,35µM*,x,x,x,x
CCCCCCC#CC1C=CC(OC(C)=O)C(COC(C)=O)O1 (stereo not drawn),u,u,-15%[11.6 µM],x,-9%[11.6 µM],x
CN(C)c1ccc(NC(=O)Cn2c(SCc3ccc(F)cc3)nc3cccnc32)cc1,-3%,x,-7%,6%,10%,x
CC(=O)N1CCc2cc(C(=O)CN3CCN(C(=O)c4ccco4)CC3)ccc21,u,18µM*,-7%,-21%,-9%,-13%
Oc1ccc(C23CCCC2C2(CCCC2)c2ccc(O)cc2O3)c(O)c1 (stereo not drawn),x,x,x,-2%,x,2%
COc1ccc(N2CCN(C(c3ccccc3)c3nnnn3C(C)C)CC2)cc1 (stereo not drawn),x,x,x,-10%,x,x
COCC(=O)OCC(=O)c1cc(C)n(-c2ccc(Br)cc2)c1C,-15%,3%,-6%,-19%,3%,17µM*
COC(=O)NC(CC(C)=O)c1cccc(C(F)(F)F)c1 (stereo not drawn),-6%[11.5 µM],6%,-2%[11.6 µM],x,3%[11.6 µM],x
